# Screening results deposited in PubChem by University of Kansas High Throughput Screening Laboratory.
# Hits are enriched below; roughly 3.5% of the tested compounds scored in any of these assays.
# mHTT CaM bind – disrupts binding of mutant huntingtin to calmodulin | P42858 | AlphaScreen His-mHTT/GST-CaM binding, luminescence | inhibition, % at 15 µM | 190,000 compounds, 3.6% hits;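 also: 0% = both proteins with DMSO and 100% = one protein alone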
# Pf apPOL inh – Pf-apPOL DNA polymerase inhibition | Recombinant Pf-apPOL, molecular beacon fluorescence, 1.5 h | inhibition, % at 10 µM | 210,000 compounds, 0.25% hits
# Starred values were filed as active, the others as inactive; i = inactive; nt = not tested or not shown. Rule as the data show it: active = inhibition above about 50%; inactive = the rest.
SMILES,mHTT CaM bind,Pf apPOL inh
C=CCN1CCN(C(=O)c2sc(Nc3ccc(Cl)cn3)nc2C)CC1,45,-6
CC(=O)Nc1ccc(Cl)c2c1C(=O)c1ccccc1C2=O,5,10
COc1ccc(NC(=O)C2CC(=O)N(c3ccccc3)C2)cc1 (configuration not stated),0,2
Cc1cccc(Nc2nccc(C3CCCN(C(=O)c4ccoc4)C3)n2)c1 (configuration not stated),29,1
COc1ccc(C2CC(=O)C3=C(C2)Nc2ccccc2NC3c2cccc([N+](=O)[O-])c2)cc1OC (configuration not stated),32,14
COc1cc2c(cc1NCc1ccccn1)oc1ccccc12,15,-4
CCOCCCNC(=O)N1CCC2(CC1)c1cccn1-c1ccc(C)cc1N2CC,93*,4
CC[C@@H]1C(c2cccc(Cl)c2)=NN(c2ccc(Br)cc2)[C@H]1C(=O)N1CCOC1=O,95*,6
CC(C)C(=O)Nc1ccc(NC(=O)c2cccc(Br)c2)cc1,-9,4
N#CC1=C(N)C(C#N)(C#N)C(c2cccc(Oc3ccccc3)c2)C2CCCC=C12 (configuration not stated),50*,4
O=C(Nc1ccccc1Cl)c1ccccc1,-12,0
CC(C(=O)Nc1ccccn1)N1C(=O)C2C3C=CC(C3)C2C1=O (configuration not stated),3,2
O=C1C(=Cc2ccco2)COCC1=Cc1ccco1,nt,8
O=C(Nc1nnc2ccccn12)c1cccc(C(F)(F)F)c1,40,-22
O=C(O)/C=C/C(=O)N(Cc1ccc2c(c1)OCO2)C1CC(=O)N(c2ccc(F)cc2)C1=O (configuration not stated),-4,-2
O=C(c1ccsc1)N1CCCN(c2cc(-c3ccc4c(c3)OCO4)[nH]n2)CC1,7,4
Cc1c(Cl)cccc1NC(=O)N1CCC2(CC1)Nc1cc(F)ccc1-n1cccc12,41,-2
COc1ccc(Nc2ccc(C(F)(F)F)cc2[N+](=O)[O-])cc1,53*,0
COc1ccccc1C(=O)N1CCCN(c2cc(-c3ccccc3)[nH]n2)CC1,57*,-2
COc1ccc(CNc2ccccc2SC)cc1OC,15,3
CC(=O)N1CCC(C(=O)N2CCC(Nc3cccnc3)C2)CC1 (configuration not stated),-9,-3
COc1ccc(CNc2ccc(F)c(Cl)c2)c(OC)c1,31,0
COc1cccc(CNC(=O)c2cc3n(n2)CCCN(Cc2ccccc2)C3=O)c1OC,9,-6
O=[N+]([O-])c1cccc2c1NC(c1ccccc1Br)C1CC=CC21 (configuration not stated),63*,-1
O=[N+]([O-])c1ccc(N2CCSCC2)nc1,0,66*
SMILES,mHTT CaM bind,Pf apPOL inh
Oc1ccc(Br)cc1/C=N/n1cnnc1,i,nt
COc1cc(-c2noc(C)c2C#Cc2ccc(N)cc2)cc(OC)c1OC,13,-4
CNC(=O)C1CN(C(=O)COc2ccc(Cl)cc2C)CC12CCCC2 (configuration not stated),5,-4
CN1CCN(C(CNC(=O)C(=O)NCc2ccco2)c2ccc3c(c2)OCO3)CC1 (configuration not stated),-2,1
O=Nc1ccc(NOC(=O)/C=C/c2ccccc2)cc1,73*,-8
Cc1[nH]nc(SCC(=O)Nc2ccc(F)c(Cl)c2)c1[N+](=O)[O-],3,-1
O=C(CC1CCCC1)N1CCc2nc(-c3ccc(Cl)cc3)ncc2C1,1,-3
C=CCNC(=O)c1cc2c(=O)n3ccccc3nc2n(CCc2ccccc2)c1=N,-1,22
Cc1ccc2[nH]c3c(c2c1)CCCC3NCCCO (configuration not stated),14,-1
CCCNC(=O)c1cc(C)nc2ccc(F)cc12,100*,-1
O=C(NCC1(c2ccccc2)CCOCC1)Nc1ccccc1C(F)(F)F,-19,-6
COc1ccc(Cl)cc1N(CC(=O)N1CCN(Cc2ccccc2)CC1)S(C)(=O)=O,20,-1
O=C(Nc1cccc(C(F)(F)F)c1)N1CC(c2nc(-c3cccs3)no2)C1,-8,-1
COc1cc(OC)c2ccc(=O)oc2c1C(CC(=O)N1CCOCC1)c1ccc2c(c1)OCO2 (configuration not stated),12,-7
NC(=O)c1c(NC(=O)c2ccccc2[N+](=O)[O-])sc2c1CCCCCC2,10,2
COc1cccc(C2=NC(C)(C)NC(c3cc(Br)ccc3O)C2)c1 (configuration not stated),100*,-4
O=C1C(Nc2cccc(C(F)(F)F)c2)=C(N2CCOCC2)C(=O)c2ccccc21,66*,-10
Cc1cccc(C(=O)N2CCc3c(c(C(=O)NCc4ccc(F)cc4)nn3C)C2)c1,73*,-10
CCCn1cc2c3c(cccc31)CN(C(=O)Cc1ccc(OC)cc1)CC2,57*,-2
C=CCN(c1ccccc1)S(=O)(=O)c1ccc2[nH]cc(C(=O)NCCOC)c(=O)c2c1,50*,-10
CCc1ccc(S(=O)(=O)N2CCC(CN3CCC(C)CC3)CC2)cc1,-9,-3
O=C(c1ccc(C(F)(F)F)s1)N1CC2CC1CC2NS(=O)(=O)c1ccccc1 (configuration not stated),0,-5
CC(=O)[C@]1(O)Cc2c(O)c3c(c(O)c2[C@@H](O[C@H]2C[C@H](N)[C@H](O)[C@H](C)O2)C1)C(=O)c1ccccc1C3=O,nt,50*
Cc1ccc2c(c1C)-n1cccc1C1(CCN(C(=O)Cc3ccccc3Cl)CC1)N2,56*,-9
O=C1Nc2ccc(Br)cc2/C1=C/c1ccccc1Cl,11,-2
SMILES,mHTT CaM bind,Pf apPOL inh
CC1=C(C(=O)Nc2cccc(C)n2)C(c2ccccc2C(F)(F)F)C2=C(CCCC2=O)N1 (configuration not stated),2,0
CC(O)(CNC(=O)NCc1cccs1)c1ccc2c(c1)OCO2 (configuration not stated),-6,-6
CC(C)(C)C1=CC(=NS(=O)(=O)c2ccc(F)cc2)C=C(C(C)(C)C)C1=O,1,-6
O=C(NCc1ccccn1)c1ccc2c(c1)NC(=O)C(N1CCCC1)S2 (configuration not stated),58*,-11
NNc1nnc2c(n1)[nH]c1ccccc12,100*,-7
COc1ccc(C2=NOC(C(=O)Nc3cc(Br)ccc3O)C2)cc1 (configuration not stated),15,-1
N#Cc1ccccc1CN1CCCN(c2cccc(NC(=O)C3CCC3)c2)C1=O,12,0
Cc1cc(O)c(C(C)C)cc1NC(=O)c1ccc(Cl)cc1,4,-11
Cc1cccc(C(=O)NC(Nc2ccc([N+](=O)[O-])cc2)C(Cl)(Cl)Cl)c1 (configuration not stated),38,-1
COc1ccccc1C1Nc2ccccc2NC2=C1C(=O)CC(c1ccc(Cl)cc1)C2 (configuration not stated),5,-11
O=C1NN(c2ccc(Cl)cc2)C(=O)/C1=C/c1cccc(Br)c1,95*,-5
COC(=O)c1cnc2nc(C)ccc2c1Nc1ccc(Cl)cc1F,38,-3
CCN(CC)c1ccc(C2N(C(=O)c3ccccc3)CCN2S(=O)(=O)c2ccccc2)cc1 (configuration not stated),37,2
